Measurements taken from PubChem BioAssay (Tox21).
Activity calls are given as the source filed them. Calls come from the whole dose curve; as a rule, active = well fitted curve in the direction sought with a large enough effect in the repeat runs; inconclusive = weak or mixed curves; inactive = flat fitted curve, though single readings scatter.

Assay: qHTS assay to test for compound auto fluorescence at 460 nm (blue) in HEK293 cell free culture (AID 720681)
Details: cell-free medium, autofluorescence 405/460 nm (blue); series mostly up to 91.3 µM
How it was run: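 Compounds were added to cell-free DMEM with 10% FBS and fluorescence read directly. The blue channel used 405 nm excitation and 460 nm emission, with triamterene as the reference fluorophore.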
% is set by controls: 0 for no effect and ±100 for the full control effect.

SMILES	outcome	fluorescence, % of fluorescent control
CC1CCc2c(N3CCC(O)CC3)c(F)cc3c(=O)c(C(=O)O)cn1c23 (stereo not drawn)	inactive	
Cc1ccc(C(C)NC(=O)[C@@H](NC(=O)OC(C)C)C(C)C)cc1 (stereo partly drawn)	inactive	
CN(C)CC/C=C1/c2ccccc2COc2ccc(CC(=O)O)cc21	inactive	
Cc1cc(C)c(C(=O)O)c(C)c1	inactive	
CC1(C)[C@H]2CC[C@](C)(C2)[C@H]1O	inactive	
COS(=O)(=O)O	inactive	
CC1c2ccccc2CN1NC(=O)c1ccc(Cl)c(S(N)(=O)=O)c1 (stereo not drawn)	inactive	
C=C(C)c1cccc(C(C)(C)N=C=O)c1	inactive	
C=CCCCCCCCC	inactive	
O=S(=O)(O)c1ccc2c(N=Nc3ccc(S(=O)(=O)O)c4ccccc34)c(O)c(S(=O)(=O)O)cc2c1	inactive	
CC(C)=CCC[C@@](C)(O)[C@H]1CC=C(C)CC1	inactive	
CN(C)CCCCl	inactive	
CCC(=O)c1c(O)cc(O)cc1O	inactive	
Nc1nc(-c2ccccc2)c(Br)c(=O)[nH]1	inactive	
CSc1cnccn1	inactive	
O=C1c2ccccc2C(=O)c2cc(Cl)ccc21		-0.0102% [at 3.72 µM] (inactive)
CC(C)Nc1ccccc1	inactive	

SMILES	outcome	fluorescence, % of fluorescent control
C[C@@H](O)C(=O)O	inactive	
OC[C@@H](O)C(O)[C@@H](O)CO (stereo partly drawn)	inactive	
O=C1CCCCO1	inactive	
CCCCOC(=O)[C@H](C)O	inactive	
Cn1c(=O)c2[nH]c(Br)nc2n(C)c1=O	inactive	
Cc1ccnc(N)c1	inactive	
Cc1cccc(Cl)c1	inactive	
[O]=[Mo](=[O])=[O]		0.0055% [at 18.6 µM] (inactive)
CC1=NN(c2ccc(S(=O)(=O)O)cc2)C(=O)C1	inactive	
CC(C)OC(=O)OCOP(=O)(CO[C@H](C)Cn1cnc2c(N)ncnc21)OCOC(=O)OC(C)C	inactive	
C/C(CC(C)C)=N\O	inactive	
C=CCCCC	inactive	
C=C(C)[C@@H]1CC=C(C)CC1	inactive	
CC(CO)(CO)CO	inactive	
O=C1OCCO1	inactive	
CC(=O)CC(=O)OC(C)(C)C	inactive	
CC1OCCC1=O (stereo not drawn)	inactive	

Assay: qHTS assay to test for compound auto fluorescence at 535 nm (green) in HEK293 cell free culture (AID 720682)
Details: cell-free medium, green autofluorescence 485/535 nm, stronger effect = higher value; series mostly up to 91.3 µM
How it was run: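 Using fluorescein as calibrant, autofluorescence was quantified at 485/535 nm in cell-free DMEM containing 10% FBS after pintool addition of compound or vehicle.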

SMILES	outcome	activity change
CC1CCc2c(N3CCC(O)CC3)c(F)cc3c(=O)c(C(=O)O)cn1c23 (stereo not drawn)	inactive	
Cc1ccc(C(C)NC(=O)[C@@H](NC(=O)OC(C)C)C(C)C)cc1 (stereo partly drawn)	inactive	
Cc1cc(C)c(C(=O)O)c(C)c1	inactive	
CC1(C)[C@H]2CC[C@](C)(C2)[C@H]1O	inactive	
COS(=O)(=O)O	inactive	
C=C(C)c1cccc(C(C)(C)N=C=O)c1	inactive	
O=S(=O)(O)c1ccc2c(N=Nc3ccc(S(=O)(=O)O)c4ccccc34)c(O)c(S(=O)(=O)O)cc2c1	inactive	
CC(C)=CCC[C@@](C)(O)[C@H]1CC=C(C)CC1	inactive	
CN(C)CCCCl	inactive	
CCC(=O)c1c(O)cc(O)cc1O	inactive	
Nc1nc(-c2ccccc2)c(Br)c(=O)[nH]1	inactive	
CSc1cnccn1	inactive	
OC[C@@H](O)C(O)[C@@H](O)CO (stereo partly drawn)	inactive	
O=C1CCCCO1	inactive	
CCCCOC(=O)[C@H](C)O	inactive	
Cc1ccnc(N)c1	inactive	
Cc1cccc(Cl)c1	inactive	
[O]=[Mo](=[O])=[O]		0.118% [at 18.6 µM] (inactive)
CC1=NN(c2ccc(S(=O)(=O)O)cc2)C(=O)C1	inactive	
C/C(CC(C)C)=N\O	inactive	
C=CCCCC	inactive	
C=C(C)[C@@H]1CC=C(C)CC1	inactive	
O=C1OCCO1	inactive	
CC(=O)CC(=O)OC(C)(C)C	inactive	
